Bioassay records deposited in PubChem BioAssay by National Center for Advancing Translational Sciences (NCATS).
Glioma ERSR ind – ER stress response induction in glioma. U87-MG GRP78 promoter luciferase reporter, 16 h. Potency, µM, for inactives: at the highest dose activation, usual class: activators. 0.02% of 420,000 active; active = well fitted activation curve with a large enough effect; inconclusive = small, poorly fitted or top-dose-only effect; inactive = no such curve, though single readings can be large or run the other way; note: potency is the fitted concentration of half-maximal effect; series mostly up to about 76 µM; % of control where 0% means no effect; nearly all actives have a fitted effect of over 35% in size
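Stably transfected U87-MG glioma cells carrying a GRP78-based luciferase sensor; 16 h compound incubation. Luminescence end-point read 10 min after Bright-Glo addition at room temperature.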
Akt phos inh – inhibitors of Akt phosphorylation | Neuro2A IGF-stimulated pAkt S473 HTRF, 20 min; hits give low values | activity change, % for hits at 50 µM | 0.32% of 360,000 active; in the data active = activity change below about -80%; inconclusive = mostly about -51% to -80%; note: % is set by controls: 0 for no effect and ±100 for the full control effect
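Single-point screen (50 µM final compound) in Neuro2A cells stimulated 20 min with 6 nM IGF at 37 deg C. After lysis, Ser473-phosphorylated Akt read by HTRF (ex 330 nm, em 615/665 nm) as the 665/615 ratio.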
gsp agonist – activates gsp, the McCune-Albright syndrome mutation. gsp mutant cells, cAMP HTRF, 30 min. 0.13% of 340,000 active. Potency, µM (titrated, usually from 76.9 µM), inactives show at the top dose activation (cAMP increase), hits mostly activators; active = well fitted activation curve with a large enough effect; inconclusive = small, poorly fitted or top-dose-only effect, or another doubt; inactive = no such curve, though single readings can be large or run the other way; cell line not stated here;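 note: phosphodiesterase inhibitor Ro 20-1724 added with compounds to block cAMP breakdown; potency is the fitted concentration of half-maximal effect; nearly all actives have a fitted effect of over 60% in size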
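Cells in DMEM/10% FBS with G418 were pretreated with compounds in DMSO plus […] (300 uM stock) for 30 min at 37C. cAMP was measured by HTRF (cAMP-d2 plus anti-cAMP antibody-K) after 30 min at room temperature.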
gsp antag – antagonists of gsp mutant (McCune-Albright syndrome). gsp-mutant cells, cAMP HTRF, 30 min. Potency, µM (series often up to 76.9 µM), for inactives: top-dose activity change, negative = inhibition, usual class: inhibitors. AID 624288. 0.4% of 340,000 active; calls by dose curve; cell line not stated here;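 note: intracellular cAMP measured with PDE inhibitor Ro 20-1724 present during compound exposure; potency is the fitted concentration of half-maximal effect; % is set by controls: 0 for no effect and ±100 for the full control effect; nearly all actives have a fitted effect of over 65% in size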
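HTRF cAMP read-out (cAMP-d2 plus anti-cAMP antibody-K in lysis buffer, 30 min RT). Before lysis, cells are exposed to compounds with […] for 30 min at 37C in DPBS containing Ca/Mg, BSA and Tween 20.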
KCNH2 3.1 block – inhibitors of human KCNH2 3.1 potassium channel isoform; U2OS KCNH2 3.1, thallium flux FluxOr; hits give low values; activity change, % (tested at about 1.8 µM); 0.95% of 340,000 active; AID 720553;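 active = maximum activity change below -70%; inconclusive = maximum activity change from -70% to -50%; inactive = maximum activity change above -50%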;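 note: thallium influx rate constant from kinetic fluorescence after stimulation buffer; % is set by controls: 0 for no effect and ±100 for the full control effect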
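Thallium flux via FluxOr fluorescence (Red40 quencher, 45 min loading) in U2OS cells virally expressing the KCNH2 3.1 isoform (1.77 x 10^8 /mL virus, overnight at 37 C). Rate constants from 2-min kinetic reads post-stimulation, normalised to positive and negative controls.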
hERG WT inh – blocks the wildtype human KCNH2 potassium channel; activity change, % at 1.84 µM; U2OS, BacMam KCNH2, thallium flux FluxOr; hits give low values; Q12809; 0.37% of 340,000 active;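 active = maximum activity change below -70%; inconclusive = maximum activity change between -70% and -50%; inactive = maximum activity change above -50%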; note: % is set by controls: 0 for no effect and ±100 for the full control effect
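U2OS cells transduced with wild-type KCNH2 virus are loaded with FluxOr dye for 45 min, and thallium flux is measured in kinetic reads before and after stimulation buffer. Rate constants are normalized to DMSO controls.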
An asterisk follows results filed as active; i = inactive; ? = inconclusive; . = not tested or not shown; [ ] = another dose, or the depositor's remark. Rows were chosen to be rich in hits. Some 1.6% of all compounds tested hit in one or more screens of this group.

SMILES	Glioma ERSR ind	Akt phos inh	gsp agonist	gsp antag	KCNH2 3.1 block	hERG WT inh
CCOC(=O)c1c(NC(=O)CSc2nnnn2-c2ccccc2)sc2c1CC(C)(C)NC2(C)C	5%	i	-31%	-10%	-41	10
CC1CN(CC(O)COC(c2ccc(Cl)cc2)c2ccc(Cl)cc2)CC(C)O1 (stereo not given)	-5%	i	5%	-4%	-76*	?
Cc1ccc2c(c1)/C(=N/N1C(=O)c3ccccc3C1=O)C(=O)N2	-3%	i	1%	4%	-155*	-3
Cc1cc(CNC(=O)C2CCC(=O)N(CCc3cccc(F)c3)C2)nn1C (stereo not given)	-6%	i	27%	-1%	3	-5
COc1ccc(-c2nc(CSCC(=O)N3CCN(c4ccccc4F)CC3)c(C)o2)cc1	-5%	.	.	.	.	.
CN(C)c1ccc(/C=C/c2c(Br)cnc3ccccc23)cc1	-1%	.	.	.	.	.
Cc1cc(C)c(S(=O)(=O)/N=C2/C=C(SCC(=O)O)C(=O)c3ccccc32)cc1C	?	i	-4%	-3%	-117*	5
CCOC(=O)C(Cc1ccccc1)NC(=O)CCc1nnc2ccc(N3CCOCC3)nn12 (stereo not given)	-1%	i	20µM*	5%	0	-1
CCOC(=O)N1CCN(Cc2ccc3c(c2)CN(C(=O)c2ccc4ncccc4c2)CCO3)CC1	-1%	.	.	.	.	.
CCN1C(=NCc2cccc(C(F)(F)F)c2)N[C@@H](c2cccc(C(F)(F)F)c2)C(C(=O)OC)=C1C	-12%	.	.	.	.	.
O=C(CN1CCC2(CC1)OCCO2)c1c[nH]c2ccccc12	-5%	-122%*	-2%	7%	9	-20
CCNC(=O)/C(=C/c1cccc([N+](=O)[O-])c1)NC(=O)c1ccc(C)cc1	0%	i	-43%	-6%	0	.
O=C(CSc1ccc(Cl)cc1)c1ccco1	2%	-97%*	-4%	8%	-5	-1
N=C1C(c2ccccc2)=C(O)CN1c1cccc(S(=O)(=O)Nc2cccc(C(F)(F)F)c2)c1	-3%	i	-27%	-22%	.	-31
O=C(NCC1Cc2cccc(-c3cccnc3)c2O1)c1ccc2cc[nH]c2c1 (stereo not given)	0%	.	.	.	.	.
CC(=O)Nc1sc(/C(C#N)=C\c2cccc(Cl)c2)nc1-c1ccc(C)cc1	-5%	i	?	10%	-70*	-46
Cc1cnc(-n2ncc(C(=O)NCc3ccccn3)c2C2CC2)nc1-c1cccs1	4%	.	.	.	.	.
Cc1cccc(NC(=O)c2sc(NC(=O)c3ccco3)c(C#N)c2C)c1C	-1%	i	0%	10%	-83*	7
Cn1c(=O)c2c(ncn2CC(=O)Nc2nc3ccc(F)cc3s2)n(C)c1=O	4%	-122%*	?	-4%	6	23
O=C(Nc1ccc(F)c(F)c1)c1ccc(-n2cncn2)c([N+](=O)[O-])c1	-1%	i	-27%	4%	-3	2
COc1ccc(NC(=O)c2ccc3c(SCC(=O)O)c4c(nc3c2)CCCC4)c(OC)c1	-2%	i	14%	-18%	-158*	-6
CSc1ccc(/C=C2\C=Cc3cc([N+](=O)[O-])ccc32)cc1	-2%	.	.	.	.	.
CCOc1cc(/C=C(\C#N)C(=O)Nc2cccc(C(=O)O)c2)cc(Br)c1OC(=O)c1ccc(OC)cc1	?	i	10%	-12%	-112*	-1
O=[N+]([O-])c1ccc(OCCCOc2cccc3cccnc23)cc1	3%	i	?	5%	-80*	-19
O=C(COC(=O)c1ccc(O)cc1O)Nc1cc(-c2ccccc2)nn1-c1ccccc1	-4%	i	-10%[15.4 µM]	35µM*	-36	0
SMILES	Glioma ERSR ind	Akt phos inh	gsp agonist	gsp antag	KCNH2 3.1 block	hERG WT inh
OC(COC(c1ccc(F)cc1)c1ccc(F)cc1)CN1CCCC1 (stereo not given)	-5%	i	18%	-4%	-83*	-22
CCOC(=O)Cc1csc(SCC(=O)c2c(N)n(CC(C)C)c(=O)n(C)c2=O)n1	0%	i	3%	11µM*	-15	-10
Cc1ccc(N(Cc2cc(=O)[nH]c3ccccc23)C(=O)c2ccco2)cc1	?	-119%*	20%	-3%	3	1
Cc1ccn2c(NCc3ccc4c(c3)OCO4)c(-c3ccc(O)cc3)nc2c1	-5%	i	-1%	2%	-75*	-12
CCc1c(C)nc(SCC(=O)N2CCN(c3ccccc3)CC2)[nH]c1=O	-3%	i	11%	-10%	.	-79*
COC(=O)c1cc(NS(=O)(=O)c2ccc(N3CCCCC3)c([N+](=O)[O-])c2)cc(C(=O)OC)c1	-6%	-98%*	-52%	-11%	5	18
c1cncc(OC2CCN(Cc3ccc4c(c3)CN(Cc3nc5ccccc5s3)CCO4)CC2)c1	-3%	.	.	.	.	.
COc1ccc(-c2oc3ncn4nc(Cc5ccccc5)nc4c3c2-c2ccc(OC)cc2)cc1	-3%	?	-36%	10µM*	11	9
CCOc1cccc(CN2CCCC(N3CCN(c4cccc(Cl)c4)CC3)C2)c1O (stereo not given)	-1%	i	-4%	2%	-82*	-36
Cc1ccc(C(=O)NC2CCCCCC2)o1	0%	-140%*	?	1%	11	6
O=C(NCc1ccc(Cl)cc1)c1cnccn1	0%	i	3%	6%	-8	-3
CCCCSc1nc2c(cnn2-c2ccc(C)c(C)c2)c(=O)[nH]1	-3%	i	?	10%	8	5
CC1CCc2sc(C(=O)Nc3nnc(SCc4ccc(F)cc4)s3)cc2C1 (stereo not given)	0%	-85%*	-13%	-3%[15.4 µM]	-3	1
CC(/C=N/NC(=O)CN1CCN(Cc2ccc(Cl)cc2)CC1)=C\c1ccco1	-2%	i	8%	-2%	-74*	-29
COc1ccccc1CN1CCOc2ccc(C(C)(O)COc3ccccc3)cc2C1 (stereo not given)	-1%	.	.	.	.	.
Cc1oc2c(CN3CCCC3)c(O)ccc2c(=O)c1Oc1ccccc1Br	-4%	-85%*	?	-7%	-7	-9
CCN1CCCC1CN(Cc1cc2ccc(C)cc2[nH]c1=O)C(=S)Nc1ccc(F)cc1 (stereo not given)	-3%	i	2%	-11%	-85*	-71*
C=CCNc1nc2c(c(=O)[nH]c(=O)n2C)n1CCCCC	-2%	-114%*	5%	-1%	3	-1
Cn1cnnc1Sc1ccc(CN2CCOc3ccc(C4=Cc5ccccc5CC4)cc3C2)o1	-5%	.	.	.	.	.
CSc1ncc(Cl)c(C(=O)Nc2nnc(SC)s2)n1	-1%	i	?	6%	4	-2
Cc1nc2ccccc2n1CCOc1ccc([N+](=O)[O-])cc1	-6%	i	2%	7%	-79*	45
O=C(C1CCOC1)N1CCOc2ccc(CN3CCC(Oc4cccnc4)CC3)cc2C1 (stereo not given)	-2%	.	.	.	.	.
CCC(Cc1ccccc1)NC(=O)Cn1ncc2ccsc2c1=O (stereo not given)	-2%	i	-29%	10%	-110*	7
